Screening data deposited in PubChem by National Center for Advancing Translational Sciences (NCATS).
Sampled rows, rich in hits. Any-hit rate of the full collection: about 19%.
KB-3-1 tox: qHTS assay for MDR1-selective chemotherapeutics: Primary screen using the parental adenocarcinoma cell KB-3-1 | Potency, µM (doses to about 46.1 µM), most hits filed as cytotoxic | hit rate 1.4% among 400,000 | KB-3-1 viability, CellTiter-Glo ATP luminescence, 72 h; note: nearly all actives have a fitted effect of over 60% in size
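Parental KB-3-1 adenocarcinoma cells in phenol-red-free DMEM with 10% FBS were pin-treated with compounds at several concentrations, incubated 72 h at 37 °C, and viability read by CellTiter-Glo luminescence; concentration-effect curves were fitted after normalization.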
KB-V1 MDR tox: qHTS assay for MDR1-selective chemotherapeutics: Primary screen using the drug-selected MDR subline cells KB-V1; KB-V1 MDR cells viability, CellTiter-Glo, 72 h; Potency, µM (doses to about 46.1 µM), usual class: cytotoxic; hit rate 3.4% among 400,000; note: nearly all actives have a fitted effect of over 60% in size
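KB-V1 MDR subline cells in DMEM (phenol-red free, 10% FBS) exposed to compounds in qHTS concentration series for 72 h at 37 degrees C. Viability read by CellTiter-Glo luminescence; concentration-effect curves fitted after normalization and correction.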
DT40 TDP1 no CPT: qHTS for Inhibitors of human tyrosyl-DNA phosphodiesterase 1 (TDP1): qHTS in cells in absence of CPT; DT40 Tdp1-/- hTDP1 cells, no CPT, ATP luminescence, 48 h; Potency, µM (doses to about 46.2 µM), for inactives: top-dose activity change, negative = growth inhibition, hits mostly inhibitors; hit rate 15% among 420,000; AID 686978, 2013; note: nearly all actives have a fitted effect of over 55% in size
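Chicken DT40 Tdp1-/- cells complemented with human TDP1, screened without camptothecin (DMSO vehicle only), 400 cells/well. Compounds pin-transferred, cells incubated at 37 °C for at least 48 hr. Growth read as ATP-dependent luminescence (CellTiter-Glo, 30 min at RT).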
HT1080 IDH1KD tx: qHTS for induction of synthetic lethality in tumor cells producing 2HG: qHTS for the HT-1080-IDH1KD cell line | HT-1080 IDH1 knockdown viability, ATP luminescence, 48 h | Potency, µM (doses to about 46.1 µM), for the others: at the highest dose activity, negative = toxicity, most hits filed as cytotoxic | hit rate 2% among 360,000;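 note: 0% = DMSO wells and -100% = cell-free medium wells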
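After a 2 h attachment period, IDH1KD HT-1080 cells took pin-transferred compound for 48 h at 37 °C; ATP-based luminescence after 10 min room-temperature reagent incubation reported viability.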
DT40 TDP1 CPT: qHTS for Inhibitors of human tyrosyl-DNA phosphodiesterase 1 (TDP1): qHTS in cells in presence of CPT; chicken DT40 Tdp1-/-;hTDP1 cells + 20 nM CPT, ATP luminescence, 48 h; Potency, µM (highest dose often 46.2 µM), inactives show top-dose activity change, negative = growth inhibition, most hits filed as inhibitors; hit rate 12% among 420,000; AID 686979, 2013; note: nearly all actives have a fitted effect of over 55% in size
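Cell growth measured by CellTiter-Glo luminescence after a minimum 48 h, 37 C compound exposure with 20 nM CPT in Tdp1-knockout DT40 cells stably expressing hTDP1, seeded 400/well; qHTS titration format.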
HT1080NT lethal: qHTS for induction of synthetic lethality in tumor cells producing 2HG: qHTS for the HT-1080-NT fibrosarcoma cell line | Potency, µM (doses to about 46.1 µM), for inactives: top-dose activity, negative = less viability, usual class: cytotoxic | hit rate 1.6% among 360,000 | HT-1080-NT fibrosarcoma viability, CellTiter-Glo ATP luminescence, 48 h | AID 686970, 2013;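 note: NT is the 2HG producing partner of a matched IDH1 knockdown line; 0% = DMSO-treated cells and -100% = media-only wells without cells; nearly all actives have a fitted effect of over 55% in size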
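A 48-hour cytotoxicity screen used HT-1080-NT cells plated 2 hours before compound delivery. ATP-based CellTiter-Glo luminescence measured viability, normalized to DMSO and no-cell controls.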
The depositor's hits bear a star; [ ] = remark or other dose. Calls come from the whole dose curve; as a rule, active = well fitted curve in the direction sought with a large enough effect; inconclusive = small, poorly fitted or top-dose-only effect, or another doubt; inactive = no such curve, though single readings can be large; an effect the other way counts as inactive or inconclusive. Unless noted, % is set by controls: 0 for no effect and ±100 for the full control effect; potency is the fitted concentration of half-maximal effect.

Cc1ccc(C(=O)NCC(=O)NCC(=O)OCC(=O)c2ccc(Br)cc2)cc1 was read as KB-3-1 tox inactive, KB-V1 MDR tox inactive, DT40 TDP1 no CPT inconclusive, HT1080 IDH1KD tx -3.0%, DT40 TDP1 CPT -21.6% and HT1080NT lethal -19.5%.
`Cc1nnsc1C(=O)N1CCC(CO)(Cc2ccccc2Cl)CC1` gave KB-3-1 tox inactive, KB-V1 MDR tox inactive, DT40 TDP1 no CPT inconclusive, HT1080 IDH1KD tx -0.5%, DT40 TDP1 CPT inconclusive and HT1080NT lethal -0.8%.
CCC1Oc2ccc(C)cc2N(CC(=O)NCCc2ccccc2)C1=O (stereo unspecified) was read as DT40 TDP1 no CPT -13.7% and DT40 TDP1 CPT 4.8%.
For CC(C)C(=O)Nc1cc(C(F)(F)F)ccc1N1CCOCC1 the results were KB-3-1 tox inactive, KB-V1 MDR tox inactive, DT40 TDP1 no CPT -21.4%, HT1080 IDH1KD tx 1.1%[9.24 µM], DT40 TDP1 CPT -25.3% and HT1080NT lethal -3.1%.
For Cc1ccc(NC(=S)NCc2ccccc2)cc1S(=O)(=O)N1CCCCC1 the results were KB-3-1 tox inconclusive, KB-V1 MDR tox 13µM*, DT40 TDP1 no CPT inconclusive, HT1080 IDH1KD tx -7.6%, DT40 TDP1 CPT inconclusive and HT1080NT lethal -10.0%.
CCOC(=O)C1=C(COC(=O)CCOc2ccccc2)NC(=O)NC1C (stereo unspecified) was read as KB-3-1 tox inactive, KB-V1 MDR tox inactive, DT40 TDP1 no CPT 23.1µM*, HT1080 IDH1KD tx 1.5%, DT40 TDP1 CPT 23.1µM* and HT1080NT lethal -1.2%.
`O=C(CCc1nc2ccccc2[nH]1)Nc1ccccc1` gave KB-3-1 tox inactive, KB-V1 MDR tox inactive, DT40 TDP1 no CPT -22.0%, HT1080 IDH1KD tx inconclusive, DT40 TDP1 CPT -11.4% and HT1080NT lethal 26.8%.
Screening Cc1[nH]c2ccccc2c1C=NNC(=O)c1cc(-c2cccnc2)nc2ccccc12 returned KB-3-1 tox inactive, KB-V1 MDR tox inactive, DT40 TDP1 no CPT 7.31µM*, HT1080 IDH1KD tx -5.4%, DT40 TDP1 CPT 13µM* and HT1080NT lethal -0.8%.
`Cc1ccc2nc(SCC(=O)NC3CC3)[nH]c2c1` gave KB-3-1 tox inactive, KB-V1 MDR tox inactive, DT40 TDP1 no CPT 13.1%, HT1080 IDH1KD tx 0.6%, DT40 TDP1 CPT -5.9% and HT1080NT lethal 1.4%.
Screening CCOC(=O)c1cc(S(=O)(=O)NC2CCC(C)CC2)cn1C (stereo unspecified) returned KB-3-1 tox inactive, KB-V1 MDR tox inactive, DT40 TDP1 no CPT inconclusive, HT1080 IDH1KD tx 0.1%, DT40 TDP1 CPT -2.0% and HT1080NT lethal 0.3%.
For C[C@@H]1CN([C@@H](C)CO)C(=O)CCCn2nncc2CO[C@@H]1CN(C)S(=O)(=O)c1cccc(F)c1 the results were KB-3-1 tox inactive, KB-V1 MDR tox inconclusive, DT40 TDP1 no CPT -23.8%, HT1080 IDH1KD tx -17.0%, DT40 TDP1 CPT -9.5% and HT1080NT lethal -6.9%.
COc1ccc(NC(=O)c2cc([N+](=O)[O-])ccc2N2CCCCC2)cc1OC was read as KB-3-1 tox inactive, KB-V1 MDR tox inconclusive, DT40 TDP1 no CPT inconclusive, HT1080 IDH1KD tx -26.8%, DT40 TDP1 CPT 20.6µM* and HT1080NT lethal -16.7%.
O=C1C(=Cc2cccc(Cl)c2)CCc2ccccc21 was read as KB-3-1 tox inactive, KB-V1 MDR tox inactive, DT40 TDP1 no CPT 20.6µM*, HT1080 IDH1KD tx inconclusive, DT40 TDP1 CPT inconclusive and HT1080NT lethal inconclusive.
For COc1ccc(C2C(Oc3ccccc3)C(=O)N2c2ccc(C)c(C)c2)cc1OC (stereo unspecified) the results were KB-3-1 tox inactive, KB-V1 MDR tox inactive, DT40 TDP1 no CPT inconclusive, HT1080 IDH1KD tx -2.8%, DT40 TDP1 CPT inconclusive and HT1080NT lethal -4.0%.
`CC(=O)NC(c1ccccc1)c1nc(-c2ccc3ccccc3c2)cs1` (stereo unspecified) gave KB-3-1 tox inactive, KB-V1 MDR tox inactive, DT40 TDP1 no CPT inconclusive, HT1080 IDH1KD tx -2.0%, DT40 TDP1 CPT 16.4µM* and HT1080NT lethal -10.7%.
For O=C1CN(C(=O)c2ccco2)C(c2ccccc2)c2cc(Cl)ccc2N1 (stereo unspecified) the results were KB-3-1 tox inactive, KB-V1 MDR tox inactive, DT40 TDP1 no CPT 16.4µM*, HT1080 IDH1KD tx 7.5%, DT40 TDP1 CPT 16.4µM* and HT1080NT lethal 0.1%.
N#C/C(=C\c1c(Cl)cccc1Cl)c1nc2ccccc2[nH]1 was read as KB-3-1 tox inactive, KB-V1 MDR tox inactive, DT40 TDP1 no CPT -26.0%, HT1080 IDH1KD tx inconclusive, DT40 TDP1 CPT inconclusive and HT1080NT lethal -19.2%.
CCCNC(=O)C1(C)CCN(C(=O)c2ccc(OC(F)F)cc2)C1 (stereo unspecified) was read as KB-3-1 tox inactive, KB-V1 MDR tox inactive, DT40 TDP1 no CPT -16.1%, HT1080 IDH1KD tx 12.5%, DT40 TDP1 CPT -15.9% and HT1080NT lethal 13.9%.
Screening CCC12CC1(C(=O)OC)C(=O)N1CCc3c([nH]c4ccccc34)C12 (stereo unspecified) returned KB-3-1 tox inactive, KB-V1 MDR tox inactive, DT40 TDP1 no CPT -12.9%, HT1080 IDH1KD tx 3.3%, DT40 TDP1 CPT 1.1% and HT1080NT lethal -1.5%.
`C[C@H](O)[C@@H]1C(=O)N2CCc3ccc(-c4ccccc4)cc3[C@@H]2C[C@@H]1N(C)C(=O)c1ccco1` gave KB-3-1 tox inactive, KB-V1 MDR tox inactive, DT40 TDP1 no CPT 14.6µM*, HT1080 IDH1KD tx -12.0%, DT40 TDP1 CPT inconclusive and HT1080NT lethal -13.8%.
For Cc1cc(C)cc(N2CCn3c2nc2c3c(=O)n(C/C=C/c3ccccc3)c(=O)n2C)c1 the results were DT40 TDP1 no CPT -5.5% and DT40 TDP1 CPT -3.2%.
Screening C/C(=C\C(=O)OCCCCCCCCC(=O)O)C[C@@H]1OC[C@H](C[C@@H]2O[C@H]2[C@@H](C)[C@H](C)O)[C@@H](O)[C@H]1O returned KB-3-1 tox inactive, KB-V1 MDR tox inactive, DT40 TDP1 no CPT 1.46µM*, HT1080 IDH1KD tx -0.8%, DT40 TDP1 CPT 1.03µM* and HT1080NT lethal inconclusive.
O=C(CCCOc1ccccc1)Nc1ccc(Cl)c(S(=O)(=O)N2CCOCC2)c1 was read as KB-3-1 tox inconclusive, KB-V1 MDR tox inconclusive, DT40 TDP1 no CPT 16.4µM*, HT1080 IDH1KD tx -13.3%, DT40 TDP1 CPT 18.4µM* and HT1080NT lethal -10.6%.
`O=c1cc(O)c2c(=O)n(-c3ccccc3)c3c(c2o1)CCCCC3` gave KB-3-1 tox inactive, KB-V1 MDR tox 16.4µM*, DT40 TDP1 no CPT -25.4%, HT1080 IDH1KD tx 0.5%, DT40 TDP1 CPT -4.5% and HT1080NT lethal -1.8%.
